Experimental data published in PubChem BioAssay (NCI).
“And” between values parts separate entries of the source, which are not always exact repeats. Identical values can stand only once. About 83,000 compounds went through this panel and 20% of them were active in at least one assay; those are over-represented in the sample as a whole.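 Note: values are percent growth. 100 is the growth of untreated cells, values between 100 and 0 indicate rising inhibition; between -100 and 0 indicates cell death.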 The source made the active and inactive calls.

system: PC-3 prostate; assay: NCI-60 one-dose screen, 48 h (100 = growth as untreated, 0 = no growth, -100 = all killed); conditions: 1 µM
Description: Growth inhibition of the PC-3 human tumor cell line is measured as a screen for anti-cancer activity. Cells are grown in 96 well plates and exposed to the test compound for 48 hours. Compounds are tested at a single concentration, which is 10^-5 M for most compounds. The reported endpoint is percent growth (GI% or GIPRCNT), where numbers from 0 - 100% represent growth inhibition, and numbers from -100% - 0 represent cell death. For example, a value of 40 represents 60% growth inhibition. A value of 0 means no net growth occurred over the course of the experiment. A value of -40 indicates 40% of cells at the beginning of the experiment died by the end of the experiment. A value of -100 means all cells are dead at the end of the experiment.
NCI-60 Human Tumor Cell Lines Screen was performed using the standard one-dose NCI protocol, which is described in more detail at https://dtp.cancer.gov/discovery_development/nci-60/default.htm.
Compounds with GIPRCNT values below 10 were considered active. Activity score was based on GIPRCNT using the following formula: […]
Score is 0 for GIPRCNT values of 100 or above, 50 for GIPRCNT values of 0, and 100 for GIPRCNT values of -100.

Compound | growth
CC/C(=C(\c1ccc(O)cc1)c1ccc(OCCN(C)C(=O)CCOCCNC(=O)c2ccc3c(c2)CN([C@@H]2CCC(=O)NC2=O)C3=O)cc1)c1ccccc1 | 54.2% (inactive)

same assay, conditions: 10 µM

Compound | growth
CC/C(=C(\c1ccc(O)cc1)c1ccc(OCCN(C)C(=O)CCOCCNC(=O)c2ccc3c(c2)CN([C@@H]2CCC(=O)NC2=O)C3=O)cc1)c1ccccc1 | 52.9% (inactive)

same assay, conditions: 10 µM unless noted

Compound | growth
CN(C)CCCc1ccc(Nc2cnn(C)c(=O)c2Cl)cc1 | 91% (inactive)
CCCCNc1ccc2c3c(cccc13)C(=O)N(c1cccc(-c3nn(-c4ccccc4)cc3-c3nc4ccccc4s3)c1)C2=O | 87.7% (inactive)
c1n[nH]cc1-c1nc2ccc3[nH]ncc3c2c2c1CC1(CC2)COC1 | 53% (inactive)
CCCCCCCCc1ccc(C(=O)Nc2cccc(O)c2)cc1 | 52.4% (inactive)
CN(C)c1ccc(/C=C/c2n(Cc3ccc4ccccc4c3)c3ccccc3[n+]2Cc2ccc3ccccc3c2)cc1 | -50.9% (active)
CCOc1ccc(-c2cc(-c3cc(C(C)C)c(O)cc3C)nn2-c2ccc(S(N)(=O)=O)cc2)cc1 | 42.4% (inactive)
O=C(N/N=C/c1c[nH]c2ccccc12)Nc1ccccc1Cl | 26.5% (inactive)
COc1cc(C2CC(c3ccc(C(F)(F)F)cc3)=Nc3c(N)nc(N)nc3N2)ccc1Oc1nc(Nc2ccc(F)cc2)nc(N(C)C)n1 (stereo not given) | 30.7% (inactive)
O=C1CC(c2ccc(I)cc2)OC2C=Cc3ccccc3C12 (stereo not given) | 101% (inactive)
Nc1ccc(-c2ccc3ncnc(N4CCc5cc(F)c(Cl)cc54)c3c2)cn1 | 19% (inactive)
FC(F)(F)CN1CCN(CCn2c(C(F)(F)F)cc3c(Cl)ncnc32)CC1 | 18.2% (inactive)
c1n[nH]cc1-c1nc2ccc3[nH]ncc3c2c2c1CC1(CCOCC1)CC2 | 47.4% (inactive)
O=C1CCC(N2C(=O)c3cccc(NCCCCCC(=O)N4CCN(c5ccc6nc7c(nc6c5C(F)(F)F)C(=O)c5ncccc5C7=O)CC4)c3C2=O)C(=O)N1 (stereo not given) | -19.8% (active)
Cc1nc2sccn2c1-c1nnc(SCc2ccccc2)o1 | 82% (inactive)
O=C(Nc1nc2ccc([N+](=O)[O-])cc2s1)Nc1ccc(Cl)cc1Cl | 47.3% (inactive)
COc1ccc(-c2nnc3c(/C=C/c4ccc(Br)cc4)nc4ccccc4n23)cc1 | 86.4% (inactive)
Cn1ncc2c(N)nc(Oc3ccccc3-c3ccccc3)nc21 | 58.5% (inactive)
Cn1cc(-c2cc3nc(-c4cn(C)c5ncc(Br)cc45)cc(N)n3n2)c2cc(F)ccc21 | 19.2% (inactive)
Cc1ccc(C2CC(c3ccc(S(=O)(=O)NCCNc4nc(N(C)C)nc(N5CCOCC5)n4)cc3)=Nc3c(N)nc(N)nc3N2)cc1 (stereo not given) | 27.9% (inactive)

Compound | growth
COc1cc(C2CC(c3ccc(F)cc3)=Nc3c(N)nc(N)nc3N2)ccc1Oc1nc(Nc2ccc(F)cc2)nc(N(C)C)n1 (stereo not given) | 27% (inactive)
O=C1Nc2ccccc2/C1=C/C(=O)c1cc2ccccc2oc1=O | 95.1% (inactive)
CC1=C(C(=O)Nc2ccccc2)C(c2cccc3ccccc23)n2c(nc3ccccc32)N1 (stereo not given) | 31.3% (inactive)
O=C(CSc1nnc(-c2ccc(-c3nc4ccc(Cl)cc4[nH]3)cc2)o1)Nc1ccccc1 | -13.6% (active)
Cc1ccc(C(=O)Nc2cccc(C(=O)NC(=S)Nc3ccc(S(N)(=O)=O)cc3)c2)cc1 | 78.9% (inactive)
COc1ccc(C(=O)c2cc(C(C)=O)c3c(C)cc(C)cn23)cc1 | 82.9% (inactive)
Cc1ccc(C2CC(c3ccc(NC(=O)Nc4ccccc4)cc3)=NN2c2ccc(S(C)(=O)=O)cc2)cc1 (stereo not given) | 1.02% (active)
COc1cc(/C=C/C(=O)c2cnn(-c3cc(=O)[nH]c4ccccc34)c2C)cc(OC)c1OC | 43.3% (inactive)
OCCn1cc(-c2nc3ccc4[nH]ncc4c3c3c2CCCC3)cn1 | 67.4% (inactive)
O=C(NNC(=O)c1ccc(OCc2nc3ccc(Cl)cc3[nH]2)cc1)Nc1ccc(Cl)c(C(F)(F)F)c1 | 33.3% (inactive)
CSc1ccc(OCc2nc3ccccc3n2-c2cccc(NS(C)(=O)=O)c2)cc1 | 80.5% (inactive) and 93.4% (inactive)
OC1CCC(Cn2c(C(F)(F)F)cc3c(Cl)ncnc32)CC1 (stereo not given) | 23.5% (inactive)
N#Cc1ccc(C(=O)CSc2nc3c(c(Nc4ccc(S(N)(=O)=O)cc4)n2)CCC3)cc1 | 65.3% (inactive)
COc1ccc2c(c1)C(Sc1ccc(Cl)cc1)c1c(nc(N)c(C#N)c1N)O2 (stereo not given) | 20% (inactive)
O=C(N=Nc1c(O)[nH]c2ccc(Cl)cc12)c1ccc2nc(-c3ccc(Cl)cc3)[nH]c2c1 | 28.1% (inactive)
COc1ccc(CCC2NCCc3c(Br)c4c(c(OC)c32)OCO4)cc1 (stereo not given) | 26.5% (inactive)
O=C1Nc2cc(-c3ccc(NS(=O)(=O)c4ccc(-c5ccccc5)cc4)cc3)ccc2/C1=C/c1ccc[nH]1 | 31.1% (inactive)
CCOC(=O)c1ccc(NC(=S)NC(=O)c2cccc(NC(=O)c3ccc(C)cc3)c2)cc1 | 77.5% (inactive)
O=C1c2cccc3c(N4CCN(c5ccccc5)CC4)ccc(c23)C(=O)N1c1cccc(-c2nn(-c3ccccc3)cc2-c2nc3ccccc3s2)c1 | 85.9% (inactive)
